Bioassay records deposited in PubChem by Broad Institute.
Most compounds without a hit are left out; they make up all but 4% or so of the library.
C2C12 statin: suppressors of statin myotoxicity in C2C12 myotubes, primary screen, cell-based, single point, plate reader. 330,000 tested, 0.78% active. rescue of ATP level, % at 7.49 µM. C2C12 myotubes + simvastatin, ATP luminescence, 48 h; scaled: DMSO 0, geranylgeraniol control 100;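 active = mean ATP rescue above about 67%, or every replicate alone reaching that limit, limit read from the data, passing the limit was not always enough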;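 also: myotubes were challenged with 10 µM simvastatin during compound exposure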
MITF TRPM1 HTS: activators of MITF-driven TRPM1 promoter reporter, primary screen, cell-based, SK-MEL-5, luciferase, single point; SK-MEL-5 TRPM1-promoter luciferase, 24 h; % of positive control, neutral wells = 0; activation, % at 12.5 µM; 300,000 tested, 0.75% active; AID 588334, 2011;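 active = mean activation of at least 80% with every replicate also reaching 80%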
EBV LMP1 NFkB: EBV LMP1-driven NF-kappaB luciferase reporter inhibitors, primary screen, cell-based, luminescence, single point; LMP1-induced NF-kappaB luciferase reporter cells; inhibition, % at 12.5 µM; 350,000 tested, 0.69% active; in the data active = inhibition above about 41%
MITF TRPM1 inh: inhibitors of MITF-dependent TRPM1 promoter reporter, primary screen, cell-based, SK-MEL-5, single point, luciferase | 330,000 tested, 0.83% active | SK-MEL-5 TRPM1 promoter luciferase, 24 h | inhibition, % at 12.5 µM;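 active = mean inhibition across replicates of 60% or more, whatever share of single replicates reaches that level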
Wnt bcat act: Wnt/beta-catenin pathway activators, primary screen, cell-based, plate reader, single point; Wnt/beta-catenin reporter cell assay, activator; activation, % at 9.35 µM; 300,000 tested, 1.2% active; AID 743398, 2014; in the data active = activation above about 30%, passing the limit was not always enough
esBAF inh: Bmi1 luciferase reporter increase in mESCs, primary screen, esBAF inhibitor project, mouse ES cells, Bmi1 luciferase knock-in, single point | 24 h; 100% = twice the neutral-well signal | reporter increase, % at 12.5 µM | 350,000 tested, 2% active | AID 602393, 2012; in the data active = activation above about 40%;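 also: a rise in the Bmi1 reporter signal indicates esBAF inhibition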
Of the large screens only hits and unclear results are named; the others gave an inactive call.

COc1ccccc1Oc1ccc2c(c1)C(=O)N(CC(=O)O)C2=O	none (no result: Wnt bcat act)
CCOC(=O)N1CCN(C(=O)Cn2nc(C)c3sc4ccccc4c3c2=O)CC1	C2C12 statin 103
COc1ccc(C(=O)Nc2nnc(SCC(=O)Nc3ccc(NC(C)=O)cc3)s2)c(OC)c1	Wnt bcat act 36
O=C(COC(=O)CNC(=O)c1ccccc1F)Nc1ccc2c(c1)OCCO2	none (no result: C2C12 statin, esBAF inh)
CCOc1ccc(NC(=O)c2ccc3snnc3c2)cc1	esBAF inh 54.2 (no result: C2C12 statin, MITF TRPM1 HTS)
O=C(NC(=S)Nc1ccc(Br)cn1)c1cccs1	Wnt bcat act 59 (no result: C2C12 statin, esBAF inh)
Nc1nc(CN2CCN(c3ccccc3)CC2)nc(N2CCCc3ccccc32)n1	none (no result: MITF TRPM1 HTS)
COc1cccc(C(=O)Nc2nnc(-c3ccccc3)s2)c1	MITF TRPM1 HTS inconclusive, Wnt bcat act 36
O=C(NCCC(c1ccccc1)c1ccccc1)c1cccs1	none (no result: C2C12 statin, esBAF inh)
O=C(Cn1nnc2ccccc21)c1ccc(Cl)cc1	Wnt bcat act 45
C=CCNC(=O)c1ccc(-c2cccc([N+](=O)[O-])c2)o1	esBAF inh 45.6 (no result: C2C12 statin)
O=C(CN1C(=O)NC(c2ccccc2)(c2ccccc2)C1=O)NCc1ccccc1	none
O=C(CSc1ccccc1C(=O)NCc1ccccc1)NC12CC3CC(CC(C3)C1)C2	none (no result: C2C12 statin, esBAF inh)
CCCCn1c(N)c(N(CCC(C)C)C(=O)COC(=O)c2ccc([N+](=O)[O-])s2)c(=O)[nH]c1=O	MITF TRPM1 inh 80
CCCCNC(=O)Cn1c(=O)oc2cc(S(=O)(=O)N3CC(C)CC(C)C3)ccc21 (stereo unspecified)	none
O=C(NCC1CCCO1)c1c(O)c2ccccc2[nH]c1=O (stereo unspecified)	esBAF inh 51 (no result: MITF TRPM1 HTS, Wnt bcat act)
CN(C)/C=N/NC(=O)c1ccc(Cl)cc1	none (no result: C2C12 statin, esBAF inh)
O=C(NCC(c1ccco1)N1CCCC1)c1cc(=O)[nH]c2ccccc12 (stereo unspecified)	Wnt bcat act 58.1
CC(C)(C)[S@@](=O)N1Cc2cc(C(=O)NCCN3CCCCC3)nc(-c3cccc(-c4cccc(C#N)c4)c3)c2[C@H]1CCO	none (no result: MITF TRPM1 HTS, EBV LMP1 NFkB, MITF TRPM1 inh, Wnt bcat act)
COc1cc(NC(=O)CCc2c(C)noc2C)c(C(=O)O)cc1OC	none (no result: MITF TRPM1 HTS, MITF TRPM1 inh)
C=CS(=O)(=O)c1c2cc(OC)ccc2nc2ccc(OC)cc12	Wnt bcat act 458 (no result: C2C12 statin, MITF TRPM1 HTS, esBAF inh)
COc1c(C(=O)Nc2c(C)n(C)n(-c3ccccc3)c2=O)ccc2ccccc12	none
Cc1csc(NC(=O)c2cccn2C)n1	none (no result: Wnt bcat act)
OCc1cn(-c2ccccc2)nc1-c1ccco1	esBAF inh 42.0 (no result: Wnt bcat act)
Cc1ccc(C(=O)N2CCN(c3cccc(C)c3C)CC2)cc1S(=O)(=O)N1CCOCC1	none
Cn1c(CNc2ccc(Br)cc2)nc2ccccc21	MITF TRPM1 HTS inconclusive, Wnt bcat act 39.6 (no result: C2C12 statin, esBAF inh)
Cc1ccc(C)c(NC(=S)c2ccccn2)c1	Wnt bcat act 36, esBAF inh 46
CCCCCC/C(C=O)=C\c1ccccc1	none
COc1ccc(Nc2oc(COc3ccccc3OC)nc2C#N)cc1	EBV LMP1 NFkB 56 (no result: C2C12 statin, esBAF inh)
Cc1ccc(-c2ccc(CCC(=O)O)n2NC(=O)c2ccc([N+](=O)[O-])cc2)cc1	Wnt bcat act 54
COc1cccc(Nc2nc(N)nc(-c3oc4ccccc4c3C)n2)c1	esBAF inh 51 (no result: Wnt bcat act)
Cc1cc(Sc2nnc(N)s2)c2ccccc2n1	EBV LMP1 NFkB 71 (no result: MITF TRPM1 HTS)
COc1ccc(/C(N)=N/OC(=O)Cc2cccs2)cc1	MITF TRPM1 HTS inconclusive, esBAF inh 60
COc1ccc(CC2(CO)CCN(Cc3c(C)nn(C(C)C)c3C)CC2)cc1	none
COc1ccc(C(=S)Nc2ccc(N(C)C)cc2)cc1	Wnt bcat act 68
O=C(c1ccccc1)N1CCN(C(=O)c2ccc(OC(F)(F)F)cc2)CC1	C2C12 statin 97.8
CCSc1nc(N)nc(-c2cccs2)c1C#N	esBAF inh 49.2
Cc1ccc(OCC(=O)O/N=C(\N)c2ccncc2)c(C)c1	MITF TRPM1 HTS 161, esBAF inh 69
COc1ccc2c(c1)SCCC2=O	none (no result: Wnt bcat act)
O=C(Nc1nnc(-c2cccs2)o1)c1ccco1	C2C12 statin 69
CC(=O)OCCCN1c2ccccc2Nc2nnc(-c3ccccc3)cc21	MITF TRPM1 HTS 98.4, esBAF inh inconclusive (no result: Wnt bcat act)
CC(C)N(C(=NCc1ccccc1)NC(=O)c1ccccc1)C(C)C	none
Brc1ccc(-c2csc(N/N=C/c3ccco3)n2)cc1	Wnt bcat act 38, esBAF inh inconclusive
O=C(c1ccccc1)c1nnc(-c2ccccc2F)o1	Wnt bcat act 60.5 (no result: MITF TRPM1 HTS)
Cc1ccc(C(=O)c2cccc(N)c2)cc1C	MITF TRPM1 inh 66.0
Cc1c(/C=C/C(=O)c2ccccc2O)cnn1C	MITF TRPM1 HTS inconclusive, esBAF inh 51
Cc1ccc(NC(=O)CN(C)C(=O)CSc2nnc(C)s2)cc1	none
CN1C(=O)C2C3c4ccccc4C(c4ccccc43)[C@@H]2C1=O (stereo partly specified)	none
O=C(OCC(=O)N1CCCC1)c1c[nH]c2ccccc12	none
c1ccc(CSCc2nc3ccccc3[nH]2)cc1	MITF TRPM1 HTS 110.6 (no result: C2C12 statin, Wnt bcat act, esBAF inh)
CC(NC(=O)c1csc2ccccc12)C1CCCO1 (stereo unspecified)	none (no result: Wnt bcat act)
Cc1ccc(S(=O)(=O)NCCC(=O)Nc2cccc(S(=O)(=O)N3CCCC3)c2)cc1C	none
COCC(=O)Nc1nnc(-c2ccc(C(C)(C)C)cc2)s1	MITF TRPM1 HTS 91
Cc1cc(=O)oc2cc(Oc3ncccn3)ccc12	EBV LMP1 NFkB 45 (no result: C2C12 statin, MITF TRPM1 HTS)
Cc1nn(CC(=O)N2CCN(C)CC2)c(=O)c2c1sc1ccccc12	none
